Hits are enriched below; roughly 2.4% of the tested compounds scored in any of these assays.
Nrf2 block – inhibitors of Nrf2 signaling | Potency, µM (doses to about 46 µM), for the others: at the top dose activity change, negative = inhibition, actives largely listed as inhibitors | AID 504444 | A549 ARE-Fluc reporter, luciferase luminescence, 18-24 h | 2.1% of 360,000 active; further: on the % scale 0 is the no-effect control and ±100 the full control effect; nearly all actives have a fitted effect of over 60% in size
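Nrf2 activity is the BugLite luminescence, read 15 min after reagent at room temperature, following CellTiter-Fluor cytotoxicity readout (30 min, 37C). Compound titrations were applied for 18-24 h to 5000 A549 ARE_Fluc cells/well in 5% FBS OPTI-MEM.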
A549 tox – kills or reduces viability of A549 cells in Nrf2 counter-screen. A549 ARE-Fluc cells, CellTiter-Fluor viability, 18-24 h. Potency, µM (series often up to 46 µM), inactives show at the top dose activity change, negative = cytotoxicity, actives largely listed as inhibitors. 0.16% of 390,000 active; further: on the % scale 0 is the no-effect control and ±100 the full control effect
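A549 ARE-Fluc cells in 5% FBS OPTI-MEM, 5000 cells/well, rested 2 h then exposed to compounds in concentration-response for 18-24 h at 37 °C. Viability by CellTiter-Fluor fluorescence (Ex 405/Em 525) after 30 min; luciferase luminescence (BugLite, 15 min, RT) read afterwards.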
Epigenetic derep – regulators of epigenetic silencing causing reporter derepression in mouse cells | murine LDR cells, GFP reporter derepression, 30 h | 0.2% of 280,000 active | AID 1865 | Potency, µM (top dose mostly 53.9 µM), for inactives: at the highest dose GFP activation, most hits filed as activators; further: % of control where 0% means no effect; nearly all actives have a fitted effect of over 60% in size
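Reporter derepression read as number of fluorescent GFP-positive objects, 20-120 um in size, counted by laser-scanning cytometer. Mouse LDR line with an epigenetically silenced CMV-GFP locus; compound incubation 30 h, 37 C.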
PINK1 expr mod – PINK1 expression modulation; PINK1 immunofluorescence, high-content cytometry, 24 h; Potency, µM (series often up to 76.6 µM), inactives show top-dose activation (PINK1 increase), usual class: activators; 0.2% of 410,000 active; active means well fitted activation curve with a large enough effect; inconclusive means small, poorly fitted or top-dose-only effect; cell line not stated here; further: % of control where 0% means no effect; nearly all actives have a fitted effect of over 65% in size
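Decision-based qHTS: stable cells, 24 h exposure to five compound concentrations, CCCP as control. Fixed cells stained for PINK1 plus nuclear, mitochondrial and cell markers, cytometer read.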
Nrf2 ARE act – Nrf2 pathway activation; Potency, µM (series often up to 46.1 µM), inactives show at the highest dose activation, usual class: activators; 0.31% of 410,000 active; AREc32 ARE-luciferase reporter (MCF7-derived line), luminescence, 24 h; AID 624171; further: % of control where 0% means no effect; nearly all actives have a fitted effect of over 65% in size
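Cells of the AREc32 ARE-luciferase line are plated in OPTI-MEM containing 5% FBS and left overnight at 37 deg C. Compounds are pinned in, incubation continues 24 hr, and firefly luciferase signal is then measured.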
An asterisk follows results filed as active; ? = inconclusive; nt = not tested or not shown; [ ] = dose if it differs, or a comment. Unless noted, the call rests on the fitted dose curve; in most records, active means well fitted curve in the direction sought with a large enough effect; inconclusive means small, poorly fitted or top-dose-only effect, or another doubt; inactive means no such curve, though single readings can be large; an effect the other way counts as inactive or inconclusive. Potency means the concentration at half of the fitted maximal effect.

SMILES | Nrf2 block | A549 tox | Epigenetic derep | PINK1 expr mod | Nrf2 ARE act
CCc1ccc2nc(SCC(=O)N3CC(=O)Nc4ccccc43)c(C#N)cc2c1 | -22% | -20% | 18µM* | 1% | 0%
CC(C)(C)Cc1c(-c2ccc(Br)cc2)nc2ccc(Br)cn12 | nt | nt | nt | 40µM* | 0%
COCCn1c(-c2ccc(OC(F)(F)C(F)C(F)(F)F)cc2)nc2c1c(=O)[nH]c(=O)n2CC(C)C (configuration not stated) | 18µM* | -8% | 2% | 6% | 11%
Cc1cc[n+](Cc2ccc([N+](=O)[O-])cc2)cc1 | ? | -9% | 0% | 0% | 0%
COc1cc(C=O)ccc1OCCOc1ccccc1[N+](=O)[O-] | 2% | 7% | -2% | 1% | 13µM*
O=C(CCCN1C(=O)/C(=C/c2ccccc2Cl)SC1=S)NNC(=O)c1ccncc1 | 26µM* | -31% | -2% | 6% | -1%
O=C(/C=C/c1ccccc1Cl)Nc1nc(-c2cccs2)ns1 | 12% | -3% | -2% | 7% | 6.3µM*
CCOC(=O)/C(=C\C=C1/Sc2cc(OCC)c(OCC)cc2N1CC)C(C)=O | -23% | ? | 5.6µM* | ? | -1%
O=C(NNC(=O)c1ccc([N+](=O)[O-])o1)c1ccccc1 | nt | ? | 0% | -3% | 22µM*
Cn1cnnc1Sc1ccc(CN2CCOc3ccc(C4=Cc5ccccc5CC4)cc3C2)o1 | nt | nt | nt | 0% | nt
Cc1cnc(C)c(-c2cc(F)cc3c2OC(CNC(=O)CN2CCCC2)C3)n1 (configuration not stated) | nt | nt | nt | -1% | nt
O=[S+]([O-])(c1c(F)cccc1F)N1CCN([S+](=O)([O-])c2csc3ccccc23)CC1 | -3% | 17% | nt | nt | nt
O=S(=O)(c1ccc(Br)cc1)N1CCN(S(=O)(=O)c2ccc3c(c2)OCCO3)CC1 | 16% | -3% | nt | nt | nt
N#Cc1cc(C(=O)c2ccccc2O)cn(-c2nccs2)c1=O | -2% | 0% | 0% | 14% | 22µM*
COc1ccc(-c2ccc3ncnc(NCc4nc(C)cs4)c3c2)cc1OC | ? | 4% | nt | nt | nt
O=C(COCc1cc(-c2ccc(F)cc2)on1)Nc1cc(Cl)ccc1O | ? | 3% | -1% | 3% | 6.3µM*
CCN(CC)CCNc1nc2c(c(=O)n(C)c(=O)n2C)n1C/C=C(/C)Cl | 11% | -8% | 3% | 1% | 0%
COc1cc(CC(=O)Nc2nc(-c3ccccc3)c(C(C)=O)s2)cc(OC)c1OC | 21µM* | -11% | nt | 11% | 1%
O=C(/C=C/c1ccc(-c2ccccc2[N+](=O)[O-])o1)c1ccco1 | 18% | 13% | 0% | -1% | 10µM*
Cc1ccc(NC2=C(Cl)C(=O)c3ccccc3C2=O)cc1 | 23% | ? | -1% | -6% | ?
Cc1cc(C)n(CC(O)COc2cccc(OCC(O)Cn3nc(C)cc3C)c2)n1 (configuration not stated) | nt | -6% | 0% | -2% | 0%
COC(=O)c1c(NC(=O)CN2CCC3(O)CCCCC3C2c2ccc(F)cc2)sc(C)c1C (configuration not stated) | ? | -15% | -1% | 7% | 2%
Cc1sc2ncnc(N3CCC(C(=O)NCC(=O)Nc4ccc(F)c(F)c4)CC3)c2c1C | 18µM* | ? | nt | -1% | 0%
COc1cc(Br)c(CC(=O)NO)cc1OC | nt | nt | nt | 0% | nt
CNC(=O)/C(C#N)=C/c1ccc(-c2nc3ccccc3s2)o1 | 6% | -9% | 10% | 0% | 8%
SMILES | Nrf2 block | A549 tox | Epigenetic derep | PINK1 expr mod | Nrf2 ARE act
CS(=O)(=O)c1cccc(-c2nnc(NC(=O)c3ccc4c(c3)OCCO4)o2)c1 | nt | 1% | 4% | 1% | -1%
S=C(NC1CCCCC1)N1CCOCCOCCN(C(=S)NC2CCCCC2)CCOCCOCC1 | 16µM* | ? | -1% | 5% | 0%
CCOc1ccc(C(NC(=O)CC)c2c(O)ccc3ccccc23)cc1 (configuration not stated) | -16% | -13% | nt | 6% | 0%
Cc1nc(C)c(-c2ccc(SCC(=O)Nc3cccc(F)c3)nn2)s1 | 15µM* | ? | nt | 4% | 4%
COCCn1c(SCc2csc(-c3ccccc3)n2)nc2ccccc21 | 21µM* | -22% | -1% | 2%[38.3 µM] | 1%
N#C/C(=C(/O)c1ccco1)c1nc2ccccc2[nH]1 | ? | 10% | 0% | -1% | 6.3µM*
CC(=O)O/N=C/c1c(N2CCOCC2)n(C)c2ccccc12 | 6.5µM* | nt | -1% | -3% | 0%
CCCn1nnc(NCc2ccc(OCc3cccs3)c(OC)c2)n1 | 8.2µM* | nt | -3% | -1% | 0%
O=c1oc2ccccc2nc1/C=C(\O)c1ccc(Br)cc1 | ? | -15% | ? | 1% | ?
CC(C)(C)N1C(=O)[C@H]2[C@H]3[C@H](O)[C@H](O)C/C(=N/OCc4ccccc4)[C@@H]3CC[C@@H]2C1=O | nt | nt | 1%[10.1 µM] | nt | nt
O=C1CCc2cc(S(=O)(=O)Nc3cccc(Br)c3)ccc2N1 | ? | -2% | nt | nt | nt
COc1ccc(-c2n(CC(=O)OC3CC(C)CCC3C(C)C)c3ccccc3[n+]2C)cc1 (configuration not stated) | 21µM* | ? | 0% | ? | -2%
Cc1onc(-c2ccccc2)c1C(=O)OCC(=O)Nc1ccc(Cl)cc1 | 23µM* | ? | nt | ? | 0%
CC(C)(C)NC(=O)CSc1nc2ccc(NC(=O)CSc3nnc(N)s3)cc2s1 | 21µM* | -5% | -2% | -1% | -1%
N#Cc1cc2c(nc1SCC(=O)Nc1sc3c(c1C#N)CCC3)CCCCC2 | nt | 5% | 0% | ? | 0%
COc1ccc(-c2nnc3n2N=C(c2ccc(OC)c(OC)c2)CS3)c(OC)c1 | ? | -17% | nt | nt | nt
CCn1c(=O)sc2cc(NS(=O)(=O)c3ccc(F)c(C)c3)ccc21 | 18µM* | -3% | 4% | 2% | 14%
O=C(CN1C2CCCC1CC(NC(=O)C1CCCCC1)C2)Nc1ccccc1C(F)(F)F (configuration not stated) | 23µM* | -8% | nt | 2% | 3%
O=C(N/N=C/c1ccc(N2CCOCC2)s1)c1ccc(O)cc1 | nt | nt | nt | 4% | 0%
C=CC(C1=CC(=O)C(OC)=C(OC)C1=O)c1ccccc1 (configuration not stated) | nt | nt | 0% | 9% | nt

Compound activity as filed in PubChem.
